# Hsp90 Hop PPI: changes Hsp90-Hop TPR2A binding signal, up or down | AlphaScreen TPR2A-His6 binding biotin-Hsp90 C-terminal peptide | Potency, µM (highest dose often 57 µM) | 71,000 compounds, 0.44% hits | AID 595; active means well fitted curve in either direction with a large enough effect; inconclusive means small, poorly fitted or top-dose-only effect, or another doubt
# TsaE inh: displaces an ADP probe from E. coli YjeE (TsaE); P0AF67; Potency, µM; purified YjeE enzyme, qHTS inhibition assay; AID 605; 71,000 compounds, 0.05% hits
#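 Purified YjeE (10 uM) with BODIPY Texas Red-labeled ADP probe (2 uM); compounds pin-transferred, 15 min at room temperature. Binding inhibition read as decreased fluorescence polarization; ADP titration as control.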
# DNA Pol III inh: DNA polymerase III holoenzyme inhibition | reconstituted DNA polymerase III holoenzyme replication, biochemical | Potency, µM (highest dose often 57.1 µM) | 71,000 compounds, 0.25% hits | AID 603
#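 Reconstituted *E. coli* holoenzyme (0.35 nM Pol III, 1 nM beta, 154 nM SSB, 2 nM primase) was preincubated with compound for 15 min at RT. Synthesis on 1.4 nM ssM13Gori ran 35 min, then was stopped with PicoGreen/EDTA and read as dsDNA fluorescence.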
# Tau fil binding: binds recombinant human tau filaments; recombinant tau filaments, thioflavin S fluorescence, 15 h; filaments grown with octadecylsulfate alongside compound; Potency, µM (doses to about 57.1 µM); 71,000 compounds, 2% hits;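 further: actives lower thioflavin S fluorescence by blocking filaments or displacing dye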
#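 Tau 2 uM in ThS buffer dispensed; compound added; 60 uM ODS added (finals 1 uM tau, 30 uM ODS); 15 h 37 C; fluor ex450/em510.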
# BRCT PPI red: disrupts BRCA1 BRCT binding to phosphoprotein, red fluorophore readout; P38398; BRCT-phosphopeptide binding, red fluorescence polarization; Potency, µM (top dose mostly 76.9 µM), actives largely listed as inhibitors; 75,000 compounds, 0.03% hits; AID 892
#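 Fluorescence polarization: 100 nM His-tagged BRCA1 BRCT with 100 nM TAMRA-labelled phospho-BACH1 decapeptide, phosphate buffer pH 7.3 with 150 mM NaCl, DTT, 0.01% Tween 20; 12 min RT. Binding inhibition seen as FP decrease.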
# BRCT PPI green: inhibitors of human BRCA1 BRCT-phosphoprotein interaction (green fluorophore). BRCA1 BRCT-phosphopeptide binding, green fluorescence polarization. Potency, µM (highest dose often 76.9 µM), usual class: inhibitors. 75,000 compounds, 0.05% hits. AID 875
#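 Compounds were incubated for 12 min at room temperature with a complex of 100 nM fluorescein-tagged pBACH1 decapeptide and 250 nM His-tagged BRCT protein. Buffer was phosphate pH 7.3 with EDTA, DTT and Tween 20. Disruption of binding lowers the polarization signal.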
# Hits are given with their value; 0 = inactive; ? = inconclusive; - = no result given; ! = not confirmed by another sample; [ ] = dose if it differs, or a comment. An excerpt weighted towards active compounds, which were near 2.4% of everything screened. Unless noted, the call rests on the fitted dose curve; in most records, active means well fitted curve in the direction sought with a large enough effect; inconclusive means small, poorly fitted or top-dose-only effect, or another doubt; inactive means no such curve, though single readings can be large; an effect the other way counts as inactive or inconclusive.
SMILES,Hsp90 Hop PPI,TsaE inh,DNA Pol III inh,Tau fil binding,BRCT PPI red,BRCT PPI green
CN1CCN(c2ncc3ncc(=O)n(CCc4ccccc4)c3n2)CC1,0,0,0,0,0,0
COc1ccc2nc(Nc3ccc4c(c3)OCO4)sc2c1,?,0,0,13µM,0,0
CN1CCc2c(sc3c2C(=O)NC(c2ccc(-c4cccc(Cl)c4)o2)N3)C1 (stereo unspecified),?,0,0,1.26µM,0,0
COC(=O)N1CCC2(CC1)CN(C(=O)Nc1ccccc1)C2,0,0,0,0,0,0
COc1ccc(-c2cc(=O)c3ccccc3s2)cc1,0,0,0,25µM,0,0
COc1cc(C)cc2c(-c3c(O)cc(O)c4c3C[C@H](C)N[C@@H]4C)cc(-c3cc(-c4c(O)cc(O)c5c4C[C@H](C)N[C@@H]5C)c4cc(C)cc(OC)c4c3O)c(O)c12,0[11 µM],0,0[11.4 µM],4µM,0[15.4 µM],0[15.4 µM]
CC(=O)c1cccc(NC2c3ccccc3C(=O)N2Cc2ccc3c(c2)OCO3)c1 (stereo unspecified),0[2.3 µM],0,0,0,0,0
Cc1cccc(-c2noc(CCc3ccccc3)n2)c1,32µM,0,0,0,0,0
C[C@H](O)[C@H](O)[C@@H]1CNc2nc(N)[nH]c(=O)c2N1,0,0,0,0,0,0
CCc1nc(N2CCOCC2)c(C#N)c2c1COC(C)(C)C2,0,0,0,0,0,0
Cc1nc2cnc(N3CCOCC3)nc2n(C2CC2)c1=O,0,0,0,0,0,0
COc1cccc(-c2cc(C(=O)Nc3cnn(Cc4ccc(F)cc4)c3)no2)c1,0,0,0,0,0,0
Cc1nc2nc(-c3cccs3)cn2nc1C,0,0,0,0,0,0
O=C(O)c1cccc2c1C(=O)N(Cc1ccncc1)C2,0,0,0,0,0,0
COc1cccc(Cn2c(=O)c(C)nc3cnc(N4CCNCC4)nc32)c1,0,0,0,0,0,0
Cc1cnc(CNc2nc(-c3ccccc3Cl)nc3ccccc23)cn1,0,0,0,0,0,0
CC(C)n1c(=N)c(C(=O)NCCc2ccccc2)cc2c(=O)n3ccccc3nc21,0,0,0,3.2µM,0,0
O=c1c2ccccc2oc2nc(-c3ccco3)n(Cc3ccccc3)c(=O)c12,0,0,0,20µM,0,0
CCCc1cc(C(N)=O)c(NC(=O)c2cc(C)on2)s1,0,0,0,31.6µM,0,0
Cc1ccc(C(=O)OCC(=O)Nc2ccc3c(c2)OCO3)o1,0,0,0,0,0,0
CC(C)CO/N=C1/C[C@@H](O)[C@@H](O)[C@@H]2[C@@H]3C(=O)N(Cc4ccccc4)C(=O)[C@H]3CC[C@@H]12,-,-,-,-,0[15.4 µM],0[15.4 µM]
O=C(Cc1cc(=O)[nH]c(=O)[nH]1)N1CCC(Cc2ccccc2)CC1,0,0,0,25µM,0,0
CCn1c(CSc2nnc(-c3cccnc3)n2-c2ccccc2C)nc2cc(C(=O)O)ccc21,0,79µM,0,0,25µM,0
C[N+]1(CCC[N+]2(C)C[C@H]3[C@H](C2)[C@H]2C=C[C@@H]3CC2)CCOCC1 (stereo partly specified),0[11 µM],0,0[11.4 µM],0[11.4 µM],0[15.4 µM],0[15.4 µM]
CN1CCN(c2ccnc(-c3cccc(NS(C)(=O)=O)c3)n2)CC1,0,0,0,0,0,0
SMILES,Hsp90 Hop PPI,TsaE inh,DNA Pol III inh,Tau fil binding,BRCT PPI red,BRCT PPI green
CCOC(=O)N/N=C1/C[C@@H](O)[C@@H](O)[C@@H]2[C@@H]3C(=O)N(Cc4ccccc4)C(=O)[C@H]3CC[C@@H]12,-,-,-,-,0[15.4 µM],0[15.4 µM]
CCOC(=O)N1CCC(Nc2c(OCC)c(=O)c2=O)CC1,0[2.3 µM],0,0,0,0,0
COc1ccc2c(c1)Cc1sc(NC(=O)c3cccs3)nc1-2,0,0,0,25µM,0,0
Cc1cc(Cl)cc2c1NC(=O)[C@]21[C@@H]2C(=O)N(Cc3ccccc3)C(=O)[C@@H]2[C@@H]2CCCN21,0,0,0,25.1µM,0,0
CCC(CC)COC(=O)C(C#N)c1nc2ccccc2nc1N1CCN(CC)CC1 (stereo unspecified),0,0,0,1.3µM,0,0
COc1cccc2cc3c(=O)n(-c4ccccc4)nc-3oc12,0[2.3 µM],0,0,16µM,0,0
Cc1onc(-c2c(Cl)cccc2Cl)c1C(=O)Nc1ccc2c(c1)OCO2,0,0,0,3.2µM,0,0
O=C(O)[C@H]1CCCC[C@@H]1c1c2ccc(=O)c(O)c-2oc2c(O)c(O)ccc12,?,0,0.32µM,4µM,0[15.4 µM],0[15.4 µM]
